Test results taken from the supplement of paper PMC10849652.
About 7,900 targets were measured; listed, in parts, are those with a hit and a random draw of the rest. About 0.6% of all pairs of compound and target were hits.

Tests used:
Experiment in all cases: log2 fold change, soluble protein after heating vs DMSO (PISA); higher = thermal stabilisation; K562 cells, 10 uM, 30 min; active = over 0.2 and 3.5 SD of the protein, either way, in both replicates (recomputed)
bafetinib = compound: Cc1ccc(NC(=O)c2ccc(CN3CC[C@H](N(C)C)C3)c(C(F)(F)F)c2)cc1Nc1nccc(-c2cncnc2)n1 [bafetinib]
Procedure, shortened: (§1)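 Soluble protein was defined as the supernatant after 21,000xg for 90 min. It came from K562 cells at 2×10^6 cells/mL given 10 μM compound for 30 min, heated in aliquots for 3 min across 48°C-58°C, pooled, and extracted in PBS with 0.5% NP-40 at 4°C, and was quantified by TMTpro 16plex LC-MS/MS with equalised channel sums. Thermal stability against control samples, from duplicates, is reported as log2 fold change.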

[1] = compound: Cc1cccc(CC(=O)N2CCc3c2ccc(-c2cn(C)c4ncnc(N)c24)c3F)n1
Procedure, shortened: as §1

nilotinib = compound: Cc1cn(-c2cc(NC(=O)c3ccc(C)c(Nc4nccc(-c5cccnc5)n4)c3)cc(C(F)(F)F)c2)cn1 [nilotinib]
Procedure, shortened: as §1

[2] = compound: Cc1nc(Nc2n[nH]c3c2CN(C(=O)N[C@H](CN(C)C)c2ccccc2)C3(C)C)c2sccc2n1
Procedure, shortened: as §1

dasatinib = compound: Cc1nc(Nc2ncc(C(=O)Nc3c(C)cccc3Cl)s2)cc(N2CCN(CCO)CC2)n1 [dasatinib]
Procedure, shortened: as §1

[3] = compound: Cc1ncc(-c2ccnc(Nc3ccc(S(C)(=O)=O)cc3)n2)n1C(C)C
Procedure, shortened: as §1

[4] = compound: Cn1cc(-c2ccc3c(c2)CCN3C(=O)Cc2cccc(C(F)(F)F)c2)c2c(N)ncnc21
Procedure, shortened: as §1

[5] = compound: Cn1cc(-c2ccc3nnc(C(F)(F)c4ccc5ncccc5c4)n3n2)cn1
Procedure, shortened: as §1

tipifarnib = compound: Cn1cncc1[C@@](N)(c1ccc(Cl)cc1)c1ccc2c(c1)c(-c1cccc(Cl)c1)cc(=O)n2C [tipifarnib]
Procedure, shortened: as §1

mubritinib = compound: FC(F)(F)c1ccc(/C=C/c2nc(COc3ccc(CCCCn4ccnn4)cc3)co2)cc1 [mubritinib]
Procedure, shortened: as §1

[6] = compound: NC(=O)Nc1cc(-c2cccc(F)c2)sc1C(=O)N[C@H]1CCCNC1
Procedure, shortened: as §1

[7] = compound: NC(=O)c1cnc(N[C@@H]2CCCC[C@@H]2N)nc1Nc1cccc(-n2nccn2)c1
Procedure, shortened: as §1

[8] = compound: NC1(c2ccc(-c3nc4ccn5c(=O)[nH]nc5c4cc3-c3ccccc3)cc2)CCC1
Procedure, shortened: as §1

[9] = compound: NCC(=O)Nc1ccc(-n2nc(C(F)(F)F)cc2-c2ccc3c(ccc4ccccc43)c2)cc1
Procedure, shortened: as §1

entinostat = compound: Nc1ccccc1NC(=O)c1ccc(CNC(=O)OCc2cccnc2)cc1 [entinostat]
Procedure, shortened: as §1

vorinostat = compound: O=C(CCCCCCC(=O)Nc1ccccc1)NO [vorinostat]
Procedure, shortened: as §1

citarinostat = compound: O=C(CCCCCCNC(=O)c1cnc(N(c2ccccc2)c2ccccc2Cl)nc1)NO [citarinostat]
Procedure, shortened: as §1

silmitasertib = compound: O=C(O)c1ccc2c(c1)nc(Nc1cccc(Cl)c1)c1ccncc12 [silmitasertib]
Procedure, shortened: as §1

[10] = compound: O=C1NC(=O)C(c2cnc3ccccn23)=C1c1cn2c3c(cc(F)cc13)CN(C(=O)N1CCCCC1)CC2
Procedure, shortened: as §1

[11] = compound: c1cc(OCCN2CCCCC2)cc(-c2n[nH]c3ccc(-c4nnc[nH]4)cc23)c1
Procedure, shortened: as §1

Measured: log2 fold change

CHP1 (UniProt Q99653)
Sequence of UniProt Q99653 (Q99653 whole entry, looked up): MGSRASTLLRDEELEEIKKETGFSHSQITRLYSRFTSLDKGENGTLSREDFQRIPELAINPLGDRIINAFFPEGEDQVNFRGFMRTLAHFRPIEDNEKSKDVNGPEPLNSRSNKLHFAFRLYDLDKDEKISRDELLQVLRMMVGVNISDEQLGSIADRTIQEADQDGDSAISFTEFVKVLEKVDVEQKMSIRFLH
inactive: bafetinib 0 | [1] -0.087 | nilotinib 0.014 | [2] 0.019 | dasatinib 0.042 | [3] 0.004 | [4] 0.043 | [5] -0.116 | tipifarnib 0.072 | mubritinib 0.037 | [6] -0.1 | [7] 0.014 | [8] -0.104 | [9] 0.19 | entinostat -0.012 | vorinostat -0.066 | citarinostat 0.001 | silmitasertib 0.061 | [10] -0.054 | [11] 0.011

CHAF1A (UniProt Q13111)
Sequence of UniProt Q13111 (Q13111 whole entry, looked up): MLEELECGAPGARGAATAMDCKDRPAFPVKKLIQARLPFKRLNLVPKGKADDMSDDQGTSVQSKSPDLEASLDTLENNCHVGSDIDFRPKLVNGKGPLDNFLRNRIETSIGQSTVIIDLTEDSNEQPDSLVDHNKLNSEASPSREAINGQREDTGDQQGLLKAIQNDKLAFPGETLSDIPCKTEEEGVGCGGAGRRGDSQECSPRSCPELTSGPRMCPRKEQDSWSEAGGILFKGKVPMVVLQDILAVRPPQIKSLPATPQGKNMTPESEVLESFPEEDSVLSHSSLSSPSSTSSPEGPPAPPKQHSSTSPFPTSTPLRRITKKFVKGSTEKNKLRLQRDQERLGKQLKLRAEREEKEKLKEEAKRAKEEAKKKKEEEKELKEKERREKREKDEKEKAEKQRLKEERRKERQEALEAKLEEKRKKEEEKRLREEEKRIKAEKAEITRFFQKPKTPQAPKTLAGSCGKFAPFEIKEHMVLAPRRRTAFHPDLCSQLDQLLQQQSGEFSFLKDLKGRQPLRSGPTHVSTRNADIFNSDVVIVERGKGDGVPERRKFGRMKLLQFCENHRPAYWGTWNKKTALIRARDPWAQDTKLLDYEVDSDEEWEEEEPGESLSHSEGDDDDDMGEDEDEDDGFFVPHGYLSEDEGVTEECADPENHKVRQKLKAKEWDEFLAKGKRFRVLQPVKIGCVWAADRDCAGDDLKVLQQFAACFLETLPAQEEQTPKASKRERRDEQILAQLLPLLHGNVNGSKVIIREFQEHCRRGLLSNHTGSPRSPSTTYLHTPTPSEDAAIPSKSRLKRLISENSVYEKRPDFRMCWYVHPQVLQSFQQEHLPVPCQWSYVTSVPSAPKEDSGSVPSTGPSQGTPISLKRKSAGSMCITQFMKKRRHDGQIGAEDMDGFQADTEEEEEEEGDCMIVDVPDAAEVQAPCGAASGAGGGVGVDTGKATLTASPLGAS
active: [11] -0.439
inactive: bafetinib -0.154 | [1] -0.04 | nilotinib 0.053 | [2] 0.047 | dasatinib 0.016 | [3] -0.074 | [4] 0.006 | [5] 0.002 | tipifarnib 0.015 | mubritinib 0.034 | [6] 0.087 | [7] 0.046 | [8] 0.036 | entinostat -0.141 | vorinostat 0.121 | citarinostat 0.005 | silmitasertib -0.019 | [10] -0.167

C9orf72 (UniProt Q96LT7)
Sequence of UniProt Q96LT7 (Q96LT7 whole entry, looked up): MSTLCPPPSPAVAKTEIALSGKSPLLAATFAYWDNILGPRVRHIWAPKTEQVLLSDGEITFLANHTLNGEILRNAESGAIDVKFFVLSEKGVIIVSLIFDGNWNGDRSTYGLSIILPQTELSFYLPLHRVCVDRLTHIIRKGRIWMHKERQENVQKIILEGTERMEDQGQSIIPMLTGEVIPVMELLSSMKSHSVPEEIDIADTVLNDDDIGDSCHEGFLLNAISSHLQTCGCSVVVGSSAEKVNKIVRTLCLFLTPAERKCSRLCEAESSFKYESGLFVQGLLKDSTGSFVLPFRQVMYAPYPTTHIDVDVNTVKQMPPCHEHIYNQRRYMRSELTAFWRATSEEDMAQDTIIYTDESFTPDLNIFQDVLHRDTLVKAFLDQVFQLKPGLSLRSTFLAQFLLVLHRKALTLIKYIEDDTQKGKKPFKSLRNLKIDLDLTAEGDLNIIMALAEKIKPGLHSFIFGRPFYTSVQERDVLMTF
inactive: bafetinib 0.029 | [1] -0.018 | nilotinib 0.031 | [2] 0.073 | dasatinib -0.004 | [3] 0.006 | [4] 0.085 | [5] -0.05 | tipifarnib 0.033 | mubritinib 0.021 | [6] 0.028 | [7] -0.041 | [8] -0.148 | [9] -0.009 | entinostat -0.011 | vorinostat 0.232 | silmitasertib -0.067 | [10] -0.011

CSNK2A1 (UniProt P68400)
inactive: bafetinib -0.02 | [1] -0.073 | nilotinib 0.032 | [2] 0.019 | dasatinib -0.03 | [3] -0.055 | [4] -0.019 | [5] 0.035 | tipifarnib 0.03 | mubritinib -0.019 | [6] -0.062 | [7] 0.014 | [8] 0.007 | [9] 0.05 | entinostat -0.015 | vorinostat 0.046 | citarinostat -0.013 | [10] -0.027 | [11] -0.045

CPSF1 (UniProt Q10570)
Sequence of UniProt Q10570 (Q10570 whole entry, looked up): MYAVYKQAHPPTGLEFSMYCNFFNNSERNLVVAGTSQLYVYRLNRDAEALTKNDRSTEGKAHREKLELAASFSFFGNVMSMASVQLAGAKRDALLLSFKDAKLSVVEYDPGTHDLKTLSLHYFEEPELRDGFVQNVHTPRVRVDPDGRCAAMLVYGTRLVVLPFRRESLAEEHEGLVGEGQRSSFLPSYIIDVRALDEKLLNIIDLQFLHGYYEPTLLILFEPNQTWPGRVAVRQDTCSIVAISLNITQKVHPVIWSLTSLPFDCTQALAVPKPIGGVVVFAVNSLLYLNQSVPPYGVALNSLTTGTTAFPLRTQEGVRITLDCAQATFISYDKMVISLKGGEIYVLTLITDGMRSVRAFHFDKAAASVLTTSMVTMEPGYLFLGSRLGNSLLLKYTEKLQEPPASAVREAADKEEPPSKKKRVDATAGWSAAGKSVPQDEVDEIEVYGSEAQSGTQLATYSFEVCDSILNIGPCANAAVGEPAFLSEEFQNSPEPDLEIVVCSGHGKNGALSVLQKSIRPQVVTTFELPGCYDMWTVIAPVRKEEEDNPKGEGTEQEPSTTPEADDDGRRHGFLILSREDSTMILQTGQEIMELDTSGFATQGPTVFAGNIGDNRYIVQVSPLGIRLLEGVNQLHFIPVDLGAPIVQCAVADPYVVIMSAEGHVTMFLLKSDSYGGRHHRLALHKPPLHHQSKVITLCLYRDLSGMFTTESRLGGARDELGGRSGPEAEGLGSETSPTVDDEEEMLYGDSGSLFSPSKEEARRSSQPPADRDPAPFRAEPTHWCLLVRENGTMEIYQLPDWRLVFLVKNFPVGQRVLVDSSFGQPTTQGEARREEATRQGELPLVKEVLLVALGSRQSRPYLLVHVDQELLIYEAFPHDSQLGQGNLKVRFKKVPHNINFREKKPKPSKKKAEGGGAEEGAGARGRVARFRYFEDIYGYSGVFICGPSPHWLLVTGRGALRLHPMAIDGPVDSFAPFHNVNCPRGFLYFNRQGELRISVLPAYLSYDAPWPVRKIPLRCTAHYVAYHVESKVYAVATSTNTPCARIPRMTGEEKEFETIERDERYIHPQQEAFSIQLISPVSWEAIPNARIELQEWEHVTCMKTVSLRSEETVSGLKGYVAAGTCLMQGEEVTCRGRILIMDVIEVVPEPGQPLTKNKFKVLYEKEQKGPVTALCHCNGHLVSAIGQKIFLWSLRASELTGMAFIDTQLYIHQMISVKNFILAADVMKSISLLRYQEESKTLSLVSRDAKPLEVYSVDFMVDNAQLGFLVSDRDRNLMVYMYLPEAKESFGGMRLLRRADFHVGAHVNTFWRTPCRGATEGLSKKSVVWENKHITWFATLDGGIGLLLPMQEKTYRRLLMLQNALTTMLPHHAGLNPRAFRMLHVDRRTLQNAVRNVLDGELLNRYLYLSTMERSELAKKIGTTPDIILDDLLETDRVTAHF
inactive: bafetinib 0.026 | [1] -0.007 | nilotinib 0.065 | [2] -0.002 | dasatinib -0.037 | [3] -0.014 | [4] -0.077 | [5] -0.14 | tipifarnib 0.026 | mubritinib -0.007 | [6] 0.024 | [7] 0.069 | [8] 0.059 | [9] 0.006 | entinostat -0.023 | vorinostat 0.012 | citarinostat -0.025 | silmitasertib 0.052 | [10] 0.099 | [11] -0.139

CSNK2B (UniProt P67870)
Sequence of UniProt P67870 (P67870 whole entry, looked up): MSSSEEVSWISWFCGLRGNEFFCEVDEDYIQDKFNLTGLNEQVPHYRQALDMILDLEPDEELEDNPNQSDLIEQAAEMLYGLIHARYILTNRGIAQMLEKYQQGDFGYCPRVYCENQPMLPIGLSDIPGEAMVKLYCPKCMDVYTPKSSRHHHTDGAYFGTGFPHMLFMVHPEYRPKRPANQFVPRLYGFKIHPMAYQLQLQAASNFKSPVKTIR
active: silmitasertib 0.377
inactive: bafetinib 0.036 | [1] 0.014 | nilotinib 0.052 | [2] 0.018 | dasatinib 0.015 | [3] -0.05 | [4] 0.038 | [5] -0.01 | tipifarnib -0.042 | mubritinib -0.017 | [6] -0.017 | [7] 0 | [8] 0.006 | [9] 0.084 | entinostat -0.008 | vorinostat 0.021 | citarinostat 0.036 | [10] -0.011 | [11] -0.02

COA6 isoform 2 (UniProt Q5JTJ3)
Sequence of UniProt Q5JTJ3 (Q5JTJ3 whole entry, looked up): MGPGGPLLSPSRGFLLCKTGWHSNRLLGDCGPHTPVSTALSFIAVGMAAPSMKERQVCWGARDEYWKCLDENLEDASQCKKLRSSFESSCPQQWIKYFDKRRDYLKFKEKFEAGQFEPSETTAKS
inactive: bafetinib -0.093 | [1] 0.002 | nilotinib -0.064 | [2] 0.02 | dasatinib -0.017 | [3] 0.012 | [4] -0.097 | [5] 0.035 | tipifarnib -0.008 | mubritinib 0.041 | [6] 0.034 | [7] 0.106 | [8] -0.009 | [9] -0.018 | entinostat -0.003 | vorinostat -0.024 | citarinostat 0.053 | silmitasertib 0.01 | [10] 0.011 | [11] -0.041

CDKN1B (UniProt P46527)
Sequence of UniProt P46527 (P46527 whole entry, looked up): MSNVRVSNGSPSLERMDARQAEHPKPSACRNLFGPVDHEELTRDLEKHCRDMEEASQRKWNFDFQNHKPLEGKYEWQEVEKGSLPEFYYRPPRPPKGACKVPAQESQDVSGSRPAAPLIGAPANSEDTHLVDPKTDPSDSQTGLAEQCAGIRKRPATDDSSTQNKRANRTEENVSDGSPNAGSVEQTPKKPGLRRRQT
inactive: bafetinib -0.001 | [1] -0.05 | nilotinib 0.013 | [2] -0.097 | dasatinib 0.004 | [3] 0.149 | [4] 0.108 | [5] 0.04 | tipifarnib 0.009 | mubritinib 0.114 | [6] -0.154 | [7] 0.178 | [8] 0.017 | [9] -0.177 | entinostat 0.046 | vorinostat -0.01 | silmitasertib -0.072 | [10] -0.01

COASY isoform 2 (UniProt Q13057)
inactive: bafetinib -0.009 | [1] 0.089 | nilotinib -0.19 | [2] 0.001 | dasatinib -0.132 | [3] 0.005 | [4] 0.037 | [5] -0.062 | tipifarnib -0.102 | mubritinib -0.196 | [6] 0 | [7] 0.004 | [8] -0.138 | [9] -0.004 | entinostat 0.018 | vorinostat 0.063 | citarinostat 0.054 | silmitasertib 0.042 | [10] -0.004 | [11] -0.01

CLUH (UniProt O75153)
inactive: bafetinib 0.007 | [1] 0.045 | nilotinib 0.191 | [2] 0.108 | dasatinib -0.093 | [3] -0.068 | [4] 0.067 | tipifarnib -0.022 | mubritinib -0.018 | [6] -0.002 | [7] -0.072 | [8] 0.023 | [9] -0.025 | entinostat 0.022 | vorinostat 0.05 | citarinostat -0.08 | silmitasertib 0.063 | [10] 0.133 | [11] 0.041
active: [5] 0.478

COX20 isoform 2 (UniProt Q5RI15)
Sequence of UniProt Q5RI15 (Q5RI15 whole entry, looked up): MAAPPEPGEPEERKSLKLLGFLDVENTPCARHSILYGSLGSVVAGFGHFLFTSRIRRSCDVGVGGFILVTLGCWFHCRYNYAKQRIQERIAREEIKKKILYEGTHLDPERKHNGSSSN
inactive: bafetinib -0.072 | [1] -0.241 | nilotinib 0.017 | [2] 0.012 | dasatinib 0.049 | [3] 0.009 | [4] -0.044 | [5] 0.023 | tipifarnib -0.069 | mubritinib -0.092 | [6] -0.02 | [7] -0.016 | [9] -0.029 | entinostat -0.036 | vorinostat -0.116 | citarinostat 0.027 | silmitasertib -0.034 | [10] -0.004 | [11] 0.016
active: [8] 0.363

CNOT4 isoform 9 (UniProt O95628)
inactive: bafetinib 0.081 | [1] 0.067 | nilotinib 0.094 | [2] -0.172 | dasatinib 0.074 | [3] 0 | [4] 0.096 | [5] 0.036 | tipifarnib -0.019 | mubritinib 0.055 | [7] -0.115 | [8] -0.077 | [9] 0.11 | vorinostat -0.003 | citarinostat -0.038 | silmitasertib 0.024 | [11] 0.178

COQ7 (UniProt Q99807)
Sequence of UniProt Q99807 (Q99807 whole entry, looked up): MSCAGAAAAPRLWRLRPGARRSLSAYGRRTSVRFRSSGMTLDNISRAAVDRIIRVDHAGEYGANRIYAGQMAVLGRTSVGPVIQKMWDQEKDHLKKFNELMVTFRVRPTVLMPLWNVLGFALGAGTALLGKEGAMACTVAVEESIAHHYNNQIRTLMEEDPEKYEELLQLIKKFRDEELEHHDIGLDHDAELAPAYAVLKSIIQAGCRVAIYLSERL
inactive: bafetinib -0.168 | [1] -0.062 | nilotinib 0.006 | [2] -0.103 | dasatinib -0.006 | [3] -0.033 | [4] 0.055 | [5] 0.095 | tipifarnib 0.029 | mubritinib 0.055 | [6] -0.12 | [7] -0.009 | [8] -0.076 | [9] -0.007 | entinostat 0 | vorinostat -0.032 | citarinostat 0.083 | silmitasertib 0.008 | [10] -0.002 | [11] 0.015

C16orf58 (UniProt Q96GQ5)
Sequence of UniProt Q96GQ5 (Q96GQ5 whole entry, looked up): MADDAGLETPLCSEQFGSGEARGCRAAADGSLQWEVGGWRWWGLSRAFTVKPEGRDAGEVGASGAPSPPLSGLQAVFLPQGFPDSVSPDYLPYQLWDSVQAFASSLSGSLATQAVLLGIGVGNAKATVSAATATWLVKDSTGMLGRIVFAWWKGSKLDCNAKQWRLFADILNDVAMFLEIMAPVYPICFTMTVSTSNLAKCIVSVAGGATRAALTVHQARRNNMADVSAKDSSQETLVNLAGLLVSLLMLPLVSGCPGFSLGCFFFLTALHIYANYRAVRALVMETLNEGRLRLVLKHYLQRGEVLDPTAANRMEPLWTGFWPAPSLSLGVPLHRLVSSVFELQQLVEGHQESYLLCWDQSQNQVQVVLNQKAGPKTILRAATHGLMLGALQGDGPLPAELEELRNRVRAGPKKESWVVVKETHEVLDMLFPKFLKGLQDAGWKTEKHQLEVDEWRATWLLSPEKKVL
inactive: bafetinib -0.112 | [1] 0.052 | nilotinib -0.036 | [2] 0.029 | dasatinib -0.046 | [3] -0.01 | [4] 0.084 | [5] 0.012 | tipifarnib 0.003 | mubritinib 0.021 | [6] -0.047 | [7] -0.05 | [8] -0.111 | [9] -0.08 | entinostat 0.001 | vorinostat 0.026 | citarinostat 0.034 | silmitasertib 0.032 | [10] -0.027 | [11] -0.017

CNOT7 (UniProt Q9UIV1)
Sequence of UniProt Q9UIV1 (Q9UIV1 whole entry, looked up): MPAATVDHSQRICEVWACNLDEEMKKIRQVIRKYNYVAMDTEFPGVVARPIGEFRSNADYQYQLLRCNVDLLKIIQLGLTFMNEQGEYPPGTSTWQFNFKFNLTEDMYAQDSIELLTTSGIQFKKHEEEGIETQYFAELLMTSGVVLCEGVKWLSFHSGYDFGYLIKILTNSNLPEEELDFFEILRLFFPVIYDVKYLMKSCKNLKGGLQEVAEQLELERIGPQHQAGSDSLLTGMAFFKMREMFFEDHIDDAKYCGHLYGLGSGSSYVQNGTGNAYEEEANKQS
inactive: bafetinib 0.059 | [1] -0.037 | nilotinib -0.077 | [2] -0.057 | dasatinib -0.255 | [3] 0.002 | [4] -0.034 | [5] -0.051 | tipifarnib -0.075 | mubritinib 0.014 | [6] -0.053 | [7] 0.039 | [8] 0 | [9] 0.028 | entinostat 0.091 | vorinostat 0.152 | citarinostat -0.12 | silmitasertib 0.12 | [10] 0.032 | [11] -0.089

CCDC167 (UniProt Q9P0B6)
Sequence of UniProt Q9P0B6 (Q9P0B6 whole entry, looked up): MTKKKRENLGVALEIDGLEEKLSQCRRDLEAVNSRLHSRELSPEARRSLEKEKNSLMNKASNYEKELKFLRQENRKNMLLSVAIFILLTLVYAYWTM
inactive: bafetinib -0.024 | [1] -0.057 | nilotinib -0.03 | [2] -0.035 | dasatinib 0.193 | [3] 0.026 | [4] -0.185 | [5] -0.018 | tipifarnib 0.142 | mubritinib -0.043 | [6] 0.014 | [8] 0.046 | entinostat 0.031 | vorinostat 0.008 | citarinostat -0.014 | silmitasertib 0.135 | [10] 0.038 | [11] 0.009
